Bioassay records deposited in PubChem by National Center for Advancing Translational Sciences (NCATS).
This excerpt belongs to a sample that is enriched for hits.
Methyltransferases: Primary Screen for Target Class Profiling of Small Molecule Inhibitors of Methyltransferases. purified enzyme, MTase-Glo SAH luminescence; stronger effect = lower value. calls only at 40 µM. 25,000 tested, 3.9% active. AID 1745853, 2022; call rule not given here
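Each enzyme was reacted with SAM and its substrate, with compounds tested once at 40 uM; SAH formed was read by MTase-Glo luminescence.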
Active calls of the source: *; i = inactive; + = active, no number. % is set by controls: 0 for no effect and ±100 for the full control effect.

SMILES | Methyltransferases
CC(=O)N1CCN(C(=O)c2ccc3nnc(CC4CC4)n3c2)CC1 | i
O=C(/C=C/c1ccc(O)cc1)OC[C@@]1(O)C=C[C@@H]2C(C(=O)O)=CO[C@@H](O[C@@H]3O[C@H](CO)[C@@H](O)[C@H](O)[C@H]3O)[C@@H]21 | +
CN1C(=O)c2cc3ccccc3n2CC1(C)C(=O)NCC(=O)NCc1ccccc1Cl (configuration not stated) | i
CC1=CC(=O)CC(C)(C)C1(O)CCC(C)O (configuration not stated) | +
C=C1C(=O)OC2/C=C(/C)C3=CC(=O)C(C)(CC(OC(=O)/C(C)=C/COC(C)=O)C12)O3 (configuration not stated) | +
CCCN1C(=O)c2cc(C(=O)NCc3ccc(OC)c(OC)c3)nn2CC1(C)C(=O)NC1CCCC1 (configuration not stated) | i
CCN(CC)CCCNC(=O)CCc1nnc2n(Cc3ccc(Cl)cc3)c(=O)c3ccccc3n12 | +
CCOC(=O)c1cc2n(n1)CC(C)(C(=O)NC1CCCCC1)N(c1cccc(Cl)c1)C2=O (configuration not stated) | i
O=C(Nc1ccn(Cc2c(F)cccc2C(F)(F)F)n1)c1c(F)cccc1F | i
C=C(C)C(=O)OC1[C@@H]2C(=C)C(=O)O[C@@H]2C[C@@H](C)[C@@H]2C=CC(=O)[C@@]12C (some centres not stated) | i
CCC1Oc2ccc(NC(=O)Cc3ccc(OC)cc3)cc2CN(Cc2ccc3c(c2)OCO3)C1=O (configuration not stated) | i
O=C(c1ccc(OCCCc2cnc[nH]2)cc1)C1CC1 | i
CNC(=O)c1cc(C2CC2)nc2c1c(C1CCN([S+](=O)([O-])c3c(C)noc3C)CC1)nn2C | i
CC1=C2CC3C(CCC3(C)O)C(C)(O)CC2OC1=O (configuration not stated) | +
CC(=O)N1CC2(CCN(C(=O)NCc3ccccc3)CC2)CC1C(=O)O (configuration not stated) | i
CCc1cnc(C2CCN(C(=O)OC(C)(C)C)CC2)[nH]1 | i
COC(=O)NCCNC(=O)c1cccc(-c2ccc(SC)cc2)c1 | i
CC(C)CC(N)c1nnc2n1CCNCC2 (configuration not stated) | i
Cn1nc(-c2ccc(C(F)(F)F)cc2)nc2c(=O)n(C)c(=O)nc1-2 | +
CC(C)CNC(=O)c1ccc2c(=O)n(C)c3nn(CC(=O)NC4CCCCC4)c(=O)n3c2c1 | i
Nc1ccn([C@@H]2C(F)=C(CO)[C@@H](O)[C@H]2O)c(=O)n1 | i
COc1cccc(C(C)N(C)C(=O)c2cc(Cn3ccnc3C(C)C)[nH]n2)c1 (configuration not stated) | i
COC(=O)c1ncn2c1C(=O)N(Cc1ccccc1Cl)C(C)(C(=O)NCc1ccccc1)C2 (configuration not stated) | i
CCc1ccc(N2C(=O)c3cc(C(=O)OC)nn3CC2(C)C(=O)NC2CCCCCC2)cc1 (configuration not stated) | i
N#CCn1ccn2nc3c(c2c1=O)CCCC3 | i
SMILES | Methyltransferases
Cc1[nH]cnc1C1CCN(c2nc3cccc4c3n2CCC4=O)CC1 | +
COC(=O)/C=C/C(=O)N(O)CCCCNCc1ccc(COC(=O)Nc2cccc3ccccc23)cc1 | i
COc1ccc(Cn2c(=O)c3ccccc3n3c(-c4ccc(Cl)cc4)nnc23)cc1 | i
C=Cc1ccc(Cn2nc3n(C(C)C)c(=O)c4ccc(C(=O)NCC(C)C)cc4n3c2=O)cc1 | i
CC1CCN(S(=O)(=O)c2ccc3c(ccn3CCC(=O)NCCCN3CCOCC3)c2)CC1 | i
Cc1nc(-c2c3n(c(=O)n(CC(=O)NCc4cccs4)c2=O)CCCCC3)no1 | i
COc1cc(C(=O)O)ccc1OC1OC(CO)C(O)C(O)C1O (configuration not stated) | i
COc1cccc(CN2C(=O)c3cc(-c4ccccc4)nn3CC2(C)C(=O)NCc2ccccc2)c1 (configuration not stated) | i
COc1cccc(OC)c1-c1nc(C(=O)N[C@@H](CC(C)C)C(=O)O)cn1-c1ccnc2cc(Cl)ccc12 | i
CCC(=C(c1ccc(OCCN2CCCC2)cc1)c1ccc(OCCN2CCCC2)cc1)c1ccccc1 | +
Cc1ccc(CCNC(=O)CCc2nnc3n(Cc4ccccc4)c(=O)c4ccccc4n23)cc1 | i
O=c1c2ccccc2n2c(=O)n(Cc3cccc(Cl)c3)nc2n1Cc1ccccc1 | i
CC1(C)CC2C(O)C3=C(CC(C)(O)C2C1)C(=O)OC3 (configuration not stated) | i
C=C1CC[C@H]2[C@@](C)(CCC(O)[C@@]2(C)CO)[C@@H]1C/C=C(/C(=O)O)C(O)CO (some centres not stated) | i
CC(=O)OC[C@]1(O)[C@H]2[C@H](OC(=O)CC(C)C)OC=C(CO[C@@H]3O[C@H](CO)[C@@H](O)[C@H](O)[C@H]3O)[C@H]2C[C@@H]1O | i
C=C1C(=O)O[C@@H]2C[C@H](C)[C@@]3(O)C=C(C(C)=O)[C@]4(CC3C[C@H]12)C(=O)O[C@H]1C[C@@H](C)C(CCC(C)=O)=CC[C@H]14 (some centres not stated) | i
O=C(c1ccc(F)cc1)N1CCCCCC1c1nnc(-c2ccccc2)o1 (configuration not stated) | i
COc1cc2c(cc1CN1CCC3(CCCNC3)C1)OCCCO2 (configuration not stated) | i
Cc1ccc(CNC(=O)C2(C)Cn3nc(C(=O)NCCc4ccco4)cc3C(=O)N2C)cc1 (configuration not stated) | i
NCCc1ccc(O)c(O)c1 | +
COCc1noc(-c2ccc(NC[C@H]3CCc4ccccc4O3)nc2)n1 | i
CCC(C(=O)NCc1ccco1)n1ccc2cc(S(=O)(=O)N3CCCCC3)ccc21 (configuration not stated) | i
CCC(C)(C)C(=O)N1CCC(N2C(=O)CCC2C(=O)NC(C)C)CC1 (configuration not stated) | i
CN1CCCCCCN(C(=O)NCc2ccccc2)CCC1=O | i
CCc1cc2c(cc3n2CC(C)(C(=O)NC2CCC(C)CC2)N(Cc2ccc(F)cc2)C3=O)s1 (configuration not stated) | i
SMILES | Methyltransferases
Clc1ccc(C2(c3ccc(-c4cn[nH]c4)cc3)CCNCC2)cc1 | +
CCC1CCCCN1CCCNC(=O)CCn1ccc2cc(S(=O)(=O)N3CCCCC3)ccc21 (configuration not stated) | i
C=C1C(=O)OC2/C=C(\C)CC/C=C(\C=O)C(OC)C(OC(=O)C(C)CC)C12 (configuration not stated) | +
CC(=O)O[C@@H]1[C@@H](O)[C@H](C)O[C@@H](O[C@H]2[C@@H]3C=CO[C@@H](O[C@@H]4O[C@H](CO)[C@@H](O)[C@H](O)[C@H]4OC(C)=O)[C@@H]3[C@@]3(CO)O[C@@H]23)[C@@H]1OC(=O)/C=C/c1ccc(O)cc1 | i
CCOC(=O)c1ccc2c(c1)C1C=CCC1C(c1ccc(OC(C)=O)cc1OC(C)=O)N2 (configuration not stated) | i
CCNc1nc(Nc2cc(F)c(C(=O)N3CCOCC3)cc2OC)ncc1C(F)(F)F | +
CCOc1cc2oc(=O)cc(-c3ccccc3)c2cc1Cl | i
CC1CCCC(NC(=O)C2(C)Cn3c(cc4occc43)C(=O)N2Cc2cccc(F)c2)C1C (configuration not stated) | i
CCOC(=O)N1CCC(CN(Cc2ccc(Cl)cc2)Cc2ccc([N+](=O)[O-])s2)C1 (configuration not stated) | +
COc1ccccc1CNC(=O)C1(C)Cn2nc(-c3ccccc3)cc2C(=O)N1c1cc(C)ccc1C (configuration not stated) | i
CC(C)Cn1c(=O)c2ccc(C(=O)NC(C)C)cc2n2c(=O)n(CC(=O)c3ccc(F)cc3F)nc12 | i
O=C(c1cccs1)N1CCCC(Cc2noc(-c3cnccn3)n2)C1 (configuration not stated) | i
O=C(CCCc1nnc2n3nc(-c4ccccc4)nc3c3ccccc3n12)N1CCC(N2CCCCC2)CC1 | +
Cc1sc2c(c1C)C(c1ccc(Cl)cc1)=N[C@H](CC(=O)NCCCCNC(=O)COc1cccc3c1C(=O)N([C@H]1CCC(=O)NC1=O)C3=O)c1nnc(C)n1-2 | +
